Test in all cases: NCI-60 one-dose screen, 48 h (100 = growth as untreated, 0 = no growth, -100 = all killed)
Common to all, as to conditions: 10 µM unless noted

Assay [1] deals with HCT-15 colon.
Assay [2] relates to HT29 colon.
Assay [3] deals with SNB-75 CNS.
Assay [4] deals with SNB-19 CNS.
The test system of assay [5] is U251 CNS.
The test system of assay [6] is PC-3 prostate.
For assay [7], the system named is LOX IMVI melanoma.
Assay [8] deals with UACC-62 melanoma.
Assay [9] concerns SK-MEL-28 melanoma.
The test system of assay [10] is SK-MEL-5 melanoma.

SMILES strings stand for the structures. The panel holds about 83,000 compounds, 20% with a hit somewhere; the sample as a whole holds those more often.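 Interpretation: 100, growth as untreated; towards 0, rising growth inhibition; 0, no net growth; 0 to -100, cell death. Compounds scoring below 10 were considered active.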 A number with no mark means an inactive call. Active and inactive are the calls of the source.

Take `OCCN1CCN(c2nc(Nc3ccc(-c4nc5ccccc5[nH]4)cc3)c3cn[nH]c3n2)CC1`: the growth is -78.9% (active) in [1]; -91.4% (active) in assay [2]; -96.6% (active) in assay [3]; -76.7% (active) in assay [4]; -99.7% (active) in assay [5]; -76.1% (active) in [6]. Further, the growth in assay [7] is -89.2% (active).
As to `O=C1/C(=C/c2ccccc2O)N=C2SCCCN12`, the growth in [1] is 97%; in assay [2], 103%; in [3] it was 70.6%; in [4], 90.8%; in assay [5], 98.6%; in [6], 88.2%. Moreover, in assay [7], the growth is 96.5%.
For `COc1ccccc1Nc1nc(-c2cc3cccc(C(F)(F)F)c3oc2=O)cs1`, the growth in assay [1] was 16%; in assay [2] it was 3.1% (active); in assay [3], 15%; in assay [4] it was 26.7%; in assay [5], 9.97% (active); in [6], 21.2%. Also, in assay [7], the growth was 17.3%.
On to `O=C1c2c(O)cc(O)cc2-c2c(-c3ccc(O)cc3)oc3cc(O)cc1c23`, for which the growth was 57.5% in assay [1]; 88.8% in assay [2]; 26.4% in [3]; 44.8% in assay [4]; 25.5% in assay [5]; 50.5% in assay [6]. Moreover, the growth in [7] was 17.9%.
For `O=CNc1ccc2c(c1)Cc1cccc(NC=O)c1-2`, the growth in assay [1] is 91.8%; in [2], 96.2%; in assay [3], 90.7%; in [4], 102%; in [5] it was 95.1%; in assay [6], 95.2%. For the same compound, the growth was 72.1% in [8] and 112% in [9].
On to `CC/C=C\C[C@H](O)C/C=C1/C(=O)C=C[C@@]1(C)C/C=C\CCCC(=O)OC`, for which the growth is 101% in assay [1]; 110% in assay [2]; 99.1% in assay [3]; 101% in [4]; 94.2% in [5]; 96.1% in assay [6]. In addition, in [7], the growth is 94.3%.
Consider `CCN(CC)S(=O)(=O)c1ccc(OC)c(NC(=O)c2[nH]c(C)c3c2CCCCC3=O)c1`, for which the growth was 18.9% in [1]; 14.5% in assay [2]; 9.16% (active) in [3]; 45.2% in assay [4]; 43.6% in assay [5]; -21.8% (active) in [10]. The figures for the growth in assay [8], in assay [7] and in assay [9] were 16.2%, 9.93% (active) and 55.7%, respectively.
On to `NS(=O)(=O)c1ccc(CN=C2NC(=O)S/C2=C\c2ccc(Br)cc2)cc1`, for which the growth was 103% in [1]; 105% in [2]; 89.1% in assay [3]; 97.7% in assay [4]; 97.9% in assay [5]; 99.2% in assay [10]. The growth in assay [8] is 93.3%; in assay [7] it was 100%; in [9], 100%.
As to `C#CCOc1ccc2ncnc(N3CCC(NC(=O)CCl)CC3)c2c1`, the growth in assay [1] is 67.7% [8.25 µM]; in [2] it was 64.9% [8.25 µM]; in assay [3], 24.2% [8.25 µM]; in assay [4] it was 77.9% [8.25 µM]; in [5], 66.1% [8.25 µM]; in [10], 75% [8.25 µM]. The growth is 72.7% [8.25 µM] in assay [8], 78.1% [8.25 µM] in [7] and 77.5% [8.25 µM] in assay [9].
On to `O=C1C=CC(=O)N1c1ccc2c(c1)Cc1cc(F)ccc1-2`, for which the growth was 97.1% in assay [1]; 95% in assay [2]; 75.8% in [3]; 90.7% in assay [4]; 88.9% in [5]; 98.1% in [10]. The growth in assay [8] is 91.6%; in assay [7], 104%; in assay [9] it was 99.9%.
Take `COc1ccc(CN2c3ccccc3Oc3ccccc32)cc1F`: the growth in assay [1] was 47.4%; in [2], 11.2%; in assay [3], 47.9%; in [4], 67.8%; in assay [5] it was 39.5%; in assay [6], 64.8%. Also, the growth in [7] was 59%.
For `O=C1/C(=C/c2ccc3c(c2)OCO3)SC(=S)N1CCc1ccc(O)cc1`, the growth was 93% in [1]; 113% in assay [2]; 83.7% in assay [3]; 95.5% in assay [4]; 102% in [5]; 98.2% in assay [10]. The growth in [8] is 88%; in assay [7], 91.3%; in assay [9] it was 104%.
For the compound `O=C(COc1cccc(/C=C2\COc3ccccc3C2=O)c1)Nc1nccs1`, the growth in assay [1] is -17.9% (active); in [2], -28.7% (active); in [3] it was 77.3%; in assay [4], 73.5%; in assay [5], 22.6%; in assay [10], 52.3%. The values for the growth in assay [8], in assay [7] and in [9] were 78.2%, -96.8% (active) and -68.3% (active), respectively.
Consider `Cc1cc(C)nc(SC2=C(Nc3cc(Cl)ccc3O)C(=O)N(Cc3ccccc3)C2=O)n1`, for which the growth in [1] was 92.1% [30 µM]; in [2], 108% [30 µM]; in assay [3] it was 81% [30 µM]; in assay [4] it was 89.6% [30 µM]; in [5], 87.5% [30 µM]; in assay [10] it was 49% [30 µM]. Moreover, the growth was 70.6% [30 µM] in assay [8], 71.1% [30 µM] in [7] and 106% [30 µM] in assay [9].
For the compound `Cc1cc2nc(NC(=O)CN3CCN(CCN4C(=O)c5cccc6cccc(c56)C4=O)CC3)sc2cc1C`, the growth in [1] was 81.1%; in assay [2] it was 51.8%; in [3], 77.8%; in assay [4], 75.3%; in assay [5] it was 73.2%; in assay [10] it was 77%. In addition, the growth in assay [8] was 83.8%; in assay [7] it was 77.9%; in [9] it was 106%.
